Data reported in PubChem BioAssay.
The other results are listed elsewhere or left out. The source made the active and inactive calls.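 The calls were made as follows, unless noted: active = GFP response above 150% of the DMSO level; inconclusive = fewer than 70 events counted for a yeast strain; inactive = the rest.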

Key:
[1] = RPL19A-GFP modulators, yeast TOR pathway, confirmation, cell-based, S. cerevisiae, flow cytometry, cherry picks, mother/daughter gates (AID 2270;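 active = GFP response below 50% of the DMSO control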); settings: S. cerevisiae RPL19A-GFP strain, 3 h, at 10 µM, stronger effect = lower value, 100 = same GFP as DMSO wells
[2] = LAP4-GFP expression modulators in yeast, confirmation, cell-based, cherry picks, flow cytometry, mother/daughter gates (AID 2271;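 active = GFP response above 150% of the DMSO control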;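 also: ratio of sample to DMSO plate mean so 100% equals DMSO level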); settings: S. cerevisiae LAP4-GFP strain, 3 h, at 10 µM, stronger effect = higher value, 100 means same as DMSO control
[3] = modulators of MEP2-GFP levels in yeast, confirmation, S. cerevisiae, flow cytometry GFP, cherry picks (AID 2272;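 active = GFP response above 150% of the DMSO control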;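 also: ratio of well signal to plate DMSO mean so 100% equals DMSO level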); settings: S. cerevisiae MEP2-GFP strain, 3 h, at 10 µM, stronger effect = higher value
[4] = AGP1-GFP expression modulators, hit retest, confirmation, cell-based, flow cytometry, S. cerevisiae, cherry picks (AID 2273);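 also: median GFP channel fluorescence over the whole cell population gate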; settings: S. cerevisiae AGP1-GFP strain, 3 h, at 10 µM
[5] = modulators of CIT2-GFP expression in yeast, confirmation, S. cerevisiae, GFP fusion, cherry picks, mother/daughter gates (AID 2274); settings: S. cerevisiae CIT2-GFP strain, flow cytometry, 3 h, at 10 µM, stronger effect = higher value
[6] = compound autofluorescence in yeast s288c, dose response, artefact control for yeast TOR pathway GFP screen, s288c strain (AID 2757;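 active = fluorescence span over the dose series, or activity score, above about 33, limit read from the data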;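 also: thousands of bead-calibrated equivalent soluble fluorophore molecules from median cell fluorescence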); settings: S. cerevisiae s288c, 520 nm autofluorescence, flow cytometry, 3 h; at 33 µM; stronger effect = higher value; zero means same as solvent-only cells
[7] = measured here: daughter cell gate
[8] = measured here: mother cell gate
[9] = measured here: daughter cell gate response
[10] = measured here: mother cell gate response

SMILES | GFP response vs DMSO [1] | GFP response vs DMSO [1, 7] | GFP response vs DMSO [1, 8] | GFP response relative to DMSO [2] | GFP response relative to DMSO [2, 9] | GFP response relative to DMSO [2, 10] | GFP response vs DMSO [3] | GFP response, % of DMSO [4] | GFP response, % of DMSO [5] | GFP response, % of DMSO [5, 7] | GFP response, % of DMSO [5, 8] | fluorescence change (kMESF span) [6]
COC(=O)c1ccc(NC(=O)c2nc(S(=O)(=O)Cc3cccc(C)c3)ncc2Cl)cc1 | 98.4% (inactive) | 96.1% | 98.7% | 103% (inactive) | 102% | 106% | 100% (inactive) | 95.7% (inactive) | 88.7% (inactive) | 88.3% | 86.9% | 
O=C1C(Cl)=C(Nc2ccc(F)cc2)C(=O)N1CCc1ccccc1 | 100% (inactive) | 99.3% | 101% | 95.7% (inactive) | 95.9% | 96.2% | 101% (inactive) | 104% (inactive) | 100% (inactive) | 101% | 99.3% | 
COc1cccc(-c2noc(-c3cccnc3)n2)c1 | 97.2% (inactive) | 97.1% | 96.3% | 102% (inactive) | 102% | 100% | 101% (inactive) | 97.3% (inactive) | 103% (inactive) | 105% | 102% | 
CCOC(=O)c1c(C)oc2c1c(C(c1cccnc1)N1CCOCC1)c(O)c1ccccc12 (stereo not given) | 95% (inactive) | 98.5% | 89.6% | 203% (active) | 199% | 188% | 124% (inactive) | 104% (inactive) | 97.8% (inactive) | 109% | 86.3% | 
CCOc1cc(/C=C2/N=C(c3ccc4c(c3)OCO4)OC2=O)ccc1OC(C)=O | 92% (inactive) | 87.5% | 94.2% | 95.7% (inactive) | 95.9% | 96.2% | 101% (inactive) | 103% (inactive) | 97.3% (inactive) | 95.6% | 98.1% | 
COc1ccccc1C1CCN(Cc2c(C)[nH]c3ccccc23)CC1 | 103% (inactive) | 102% | 104% | 97% (inactive) | 95.9% | 96.2% | 99% (inactive) | 102% (inactive) | 98.8% (inactive) | 97.4% | 98.1% | 
COc1ccc(-c2nc3cc(C)ccn3c2NCC2CCCO2)cc1OC (stereo not given) | 94.8% (inactive) | 96.4% | 93.4% | 97% (inactive) | 94.2% | 96.2% | 99% (inactive) | 104% (inactive) | 100% (inactive) | 101% | 99.3% | 
CS(=O)(=O)N1N=C(c2ccco2)CC1c1ccccc1 (stereo not given) | 100% (inactive) | 101% | 99.9% | 102% (inactive) | 102% | 100% | 99% (inactive) | 105% (inactive) | 106% (inactive) | 105% | 103% | 
C/C(=N\NC(=O)Cc1ccc([N+](=O)[O-])cc1)c1cccnc1 | 97.8% (inactive) | 99.3% | 97.7% | 98.2% (inactive) | 97.5% | 97.3% | 96.8% (inactive) | 98.4% (inactive) | 102% (inactive) | 103% | 102% | 
Oc1ccccc1/C=N/c1c(-c2ccco2)nc2ccccn12 | 99.5% (inactive) | 98.1% | 100% | 93.8% (inactive) | 97.2% | 97.2% | 100% (inactive) | 102% (inactive) | 102% (inactive) | 99.7% | 102% | 
O=C(O)CCC(=O)Nc1ccc(S(=O)(=O)c2ccc(NC(=O)CCC(=O)O)cc2)cc1 | 98.5% (inactive) | 100% | 97.7% | 102% (inactive) | 97.5% | 102% | 106% (inactive) | 100% (inactive) | 98.6% (inactive) | 99.3% | 99.3% | 
C/C(=N\NC(=O)c1ccc(Cl)cc1)c1cccc(NC(=O)C(C)C)c1 | 95.8% (inactive) | 95.1% | 95.8% | 99.2% (inactive) | 99.2% | 97.2% | 96.2% (inactive) | 97.2% (inactive) | 101% (inactive) | 101% | 101% | 
CCOc1ccc(N2C(=O)CC(Sc3ncccn3)C2=O)cc1 (stereo not given) | 98.2% (inactive) | 98.4% | 99.2% | 97.9% (inactive) | 97.6% | 98.3% | 100% (inactive) | 101% (inactive) | 104% (inactive) | 105% | 104% | 
Cc1ccc(N2C(=O)C(Cl)=C(NCc3ccccc3)C2=O)c(C)c1 | 96.2% (inactive) | 95.2% | 97% | 106% (inactive) | 104% | 107% | 101% (inactive) | 100% (inactive) | 94.4% (inactive) | 95.6% | 94.4% | 
COC(=O)Cn1cc(/C=C/[N+](=O)[O-])c2ccccc21 | 101% (inactive) | 103% | 100% | 145% (inactive) | 146% | 145% | 101% (inactive) | 103% (inactive) | 106% (inactive) | 108% | 103% | 
O=C(N/N=C/c1ccc(F)cc1)c1ccc(Br)cc1 | 99.6% (inactive) | 98.6% | 98% | 111% (inactive) | 109% | 109% | 96.8% (inactive) | 99.6% (inactive) | 102% (inactive) | 101% | 87% | 
Oc1ccc(C2Nc3cccc4cccc(c34)N2)cc1 | 99% (inactive) | 99.2% | 99.4% | 107% (inactive) | 105% | 111% | 97.8% (inactive) | 98.7% (inactive) | 100% (inactive) | 98.1% | 102% | 

SMILES | GFP response vs DMSO [1] | GFP response vs DMSO [1, 7] | GFP response vs DMSO [1, 8] | GFP response relative to DMSO [2] | GFP response relative to DMSO [2, 9] | GFP response relative to DMSO [2, 10] | GFP response vs DMSO [3] | GFP response, % of DMSO [4] | GFP response, % of DMSO [5] | GFP response, % of DMSO [5, 7] | GFP response, % of DMSO [5, 8] | fluorescence change (kMESF span) [6]
CN1CCN(CCCCOc2ccccc2C=O)CC1 | 99.5% (inactive) | 97.8% | 101% | 97.4% (inactive) | 97.2% | 99.3% | 104% (inactive) | 102% (inactive) | 97.8% (inactive) | 94.8% | 98.7% | 
O=C(/C=C/c1ccccc1)Nc1ncn[nH]1 | 97.4% (inactive) | 97.3% | 96% | 135% (inactive) | 125% | 137% | 102% (inactive) | 98% (inactive) | 97.8% (inactive) | 100% | 94.5% | 
O=C(NCC(c1ccc(F)cc1)N1CCOCC1)c1cc(F)c(F)c(F)c1F (stereo not given) | 100% (inactive) | 99.6% | 101% | 102% (inactive) | 102% | 102% | 101% (inactive) | 102% (inactive) | 102% (inactive) | 101% | 101% | 
O=C(O)c1ccc(/C=N/NC(=O)c2ccc(Br)cc2)cc1 | 102% (inactive) | 100% | 102% | 98.2% (inactive) | 95.9% | 98.4% | 101% (inactive) | 99.8% (inactive) | 94.4% (inactive) | 93.8% | 94.4% | 
COc1cc(/C=C/c2ccc3c(Br)cc(Br)c(O)c3n2)ccc1O | 101% (inactive) | 107% | 102% | 107% (inactive) | 106% | 108% | 108% (inactive) | 98.6% (inactive) | 99.7% (inactive) | 105% | 89.8% | 
Cc1nc2c(-c3ccc(F)cc3)c(C)nn2c(N2CCOCC2)c1C | 100% (inactive) | 101% | 100% | 96.5% (inactive) | 96.5% | 97.5% | 104% (inactive) | 98.7% (inactive) | 104% (inactive) | 104% | 101% | 
O=C(Nc1cccc(Cl)c1N1CCCC1)c1ccc([N+](=O)[O-])o1 | 99.2% (inactive) | 96.4% | 95.8% | 99.2% (inactive) | 92.8% | 96.1% | 100% (inactive) | 97.6% (inactive) | 99.7% (inactive) | 99.1% | 91.4% | 
O=C(NC(=S)NNC(=O)c1cnccn1)c1ccc(Cl)cc1 | 103% (inactive) | 95% | 98.2% | 279% (active) | 241% | 260% | 114% (inactive) | 95.7% (inactive) | 106% (inactive) | 105% | 98.2% | 
COc1ccc(/C=N/Nc2nc(-c3cccnc3)nc3ccccc23)c(OC)c1 | 98% (inactive) | 97.6% | 98.2% | 96.7% (inactive) | 94.4% | 98.3% | 111% (inactive) | 96.8% (inactive) | 108% (inactive) | 112% | 107% | 
COc1ccc(N/N=C(\C#N)C(N)=O)cc1 | 83.7% (inactive) | 64.6% | 83.7% | 166% (active) | 136% | 185% | 141% (inactive) | 125% (inactive) | 136% (inactive) | 114% | 135% | 
COc1ccc(C2CC(c3cccs3)=NN2S(=O)(=O)c2ccc(C)cc2)cc1 (stereo not given) | 98.7% (inactive) | 99.1% | 98.6% | 106% (inactive) | 105% | 107% | 104% (inactive) | 106% (inactive) | 106% (inactive) | 106% | 106% | 
Cc1[nH][nH]c(=O)c1C(c1ccc(-c2ccc(Cl)cc2)o1)c1c(C)[nH][nH]c1=O | 101% (inactive) | 102% | 99.8% | 188% (active) | 179% | 179% | 114% (inactive) | 103% (inactive) | 101% (inactive) | 102% | 95.6% | 0.2 (inactive)
O=C1C=CC(=O)N1c1cccc(-c2ccccc2)c1 | 70.2% (inactive) | 84.3% | 59.1% | 220% (active) |  | 191% | 109% (inactive) | 104% (inactive) | 86.1% (inactive) | 93.2% | 70.8% | 
O=C(c1ccc(Cl)c([N+](=O)[O-])c1)N1CCN(c2ccccc2)CC1 | 99.4% (inactive) | 101% | 96.7% | 116% (inactive) | 114% | 111% | 102% (inactive) | 97.8% (inactive) | 95.5% (inactive) | 101% | 92.6% | 2.52 (inactive)
O=C1C=CC(=O)N1c1ccc(N2CCCCC2)cc1 | 75.5% (inactive) | 86.8% | 63.8% | 220% (active) | 99.2% | 218% | 87.8% (inactive) | 79.9% (inactive) | 104% (inactive) | 97.2% | 89% | 0.41 (inactive)
COc1ccc([N+](=O)[O-])c(S(=O)(=O)c2ccc(Cl)cc2)n1 | 84.5% (inactive) | 54.7% | 74.7% | 333% (active) | 173% | 309% | 136% (inactive) | 131% (inactive) | 93.4% (inactive) | 100% | 78.8% | 
